Results as given in PubChem BioAssay (NCI).
Compounds without any hit were thinned out: in the full panel of roughly 83,000, 20% have a hit.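 Testing used 96-well plates and a 48-hour single-concentration exposure. Example: -40 means 40% of the starting cells died.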 Unmarked numbers belong to inactive results. The source made the active and inactive calls. Rule for the calls: active = growth percent below 10; inactive = the rest.

Legend:
Assay in all cases: NCI-60 one-dose screen, 48 h (100 = growth as untreated, 0 = no growth, -100 = all killed)
Conditions in all cases: 10 µM
SR leukemia = test system: SR leukemia
RPMI-8226 leukemia = test system: RPMI-8226 leukemia
OVCAR-8 ovarian = test system: OVCAR-8 ovarian
OVCAR-5 ovarian = test system: OVCAR-5 ovarian
OVCAR-4 ovarian = test system: OVCAR-4 ovarian
SK-OV-3 ovarian = test system: SK-OV-3 ovarian
IGROV1 ovarian = test system: IGROV1 ovarian
OVCAR-3 ovarian = test system: OVCAR-3 ovarian
HS 578T breast = test system: HS 578T breast
NCI/ADR-RES ovarian = test system: NCI/ADR-RES ovarian

| SMILES | growth (SR leukemia) | growth (RPMI-8226 leukemia) | growth (OVCAR-8 ovarian) | growth (OVCAR-5 ovarian) | growth (OVCAR-4 ovarian) | growth (SK-OV-3 ovarian) | growth (IGROV1 ovarian) | growth (OVCAR-3 ovarian) | growth (HS 578T breast) | growth (NCI/ADR-RES ovarian) |
| --- | --- | --- | --- | --- | --- | --- | --- | --- | --- | --- |
| CCCCc1oc2ccccc2c1C(=O)c1cc(I)c(OCCN(CC)CC)c(I)c1 | -51.8% (active) | -29.5% (active) | -10% (active) | -36% (active) | 10.3% | -38.1% (active) | 29.5% | 12% | -19.3% (active) | -20.3% (active) |
| O=C(CNc1nnc(-c2cccnc2SCc2ccccc2)s1)Nc1nc(Cl)cc(Cl)n1 | 98.5% | 108% | 118% | 109% | 103% | 99.2% | 96.6% | 106% | 130% | 114% |
| O=C(/C=C/C=C/c1c(C2CC2)nc2ccccc2c1-c1ccc(F)cc1)c1cccs1 | -6.7% (active) | -26.6% (active) | 18.1% | 1.66% (active) | 24% | 42.6% | 19.1% | -2.17% (active) | 24.4% | 22.9% |
| CC(C)[N+]1(C)C2CC[C@@H]1CC(OC(=O)C(CO)c1ccccc1)C2 (stereo not given in full) | 123% | 101% | 104% | 108% | 110% | 116% | 119% | 125% | 104% | 101% |
| CCN(CCCNc1cc2c(c(N)c1S(=O)(=O)O)C(=O)c1ccccc1C2=O)c1ccccc1 | 118% | 101% | 96.4% | 107% | 109% | 100% | 114% | 111% | 93.5% | 99.8% |
| CN(C)CCC1(c2ccccc2)CCN(C)C1=O (stereo not given) | 112% | 108% | 104% | 107% | 113% | 100% | 109% | 99.5% | 108% | 103% |
| C/C=C/CSC(C)(C)C(=O)NC | 109% | 99.8% | 98.4% | 113% | 117% | 95.6% | 115% | 108% | 99.5% | 108% |
| CCCC1(CN2c3ccccc3Sc3ccc(Cl)cc32)CCN(CC)C1 (stereo not given) | -50.1% (active) | -43.2% (active) | -41.2% (active) | 8.89% (active) | 28.3% | 21.7% | -42.7% (active) | 2.48% (active) | -22.8% (active) | 31.4% |
| O=C1/C=C/[C@@H](O)[C@@H]2C[C@@H](O)C[C@H]2/C=C/CCC[C@H](C(F)(F)F)O1 | -5.34% (active) | -23.8% (active) | 2.07% (active) | 16.2% | 28.5% | 57.8% | 19.4% | -28% (active) | 38.5% | -9.43% (active) |
| CCOC(=O)c1cc(C(=O)c2cc(OC)cc(OC)c2)n2nc(C)ccc12 | 18.4% | 12.2% | 29.7% | 59.6% | 56.6% | 6.35% (active) | 44.8% | 1.01% (active) | 36.4% | 19.5% |
| Nc1ccc(CC[C@H]2CCC/C=C/[C@@H]3C[C@H](O)C[C@H]3[C@H](O)/C=C/C(=O)O2)cc1 | 1.1% (active) | -4.05% (active) | 2.58% (active) | 11.4% | 11.3% | 26.6% | 12% | -13.4% (active) | 39.6% | -0.671% (active) |
| CC(=O)N[C@H](C(=O)N[C@@H](CCCNC(=N)N)C(=O)N[C@@H](CCCCN)C(=O)N[C@@H](CCCNC(=N)N)C(=O)N[C@]1(C)CCC/C=C\CCC[C@@](C)(C(=O)N[C@@H](CC(C)C)C(=O)N[C@@H](CC(C)C)C(=O)N[C@@H](CCC(N)=O)C(=O)N[C@@H](CCC(=O)O)C(=O)N[C@@H](CCCNC(=N)N)C(=O)N[C@@H](CCC(=O)O)C(=O)N[C@@H](CC(C)C)C(=O)N[C@H](C(=O)N[C@@H](CCC(=O)O)C(N)=O)C(C)C)NC(=O)[C@H](CCCNC(=N)N)NC(=O)[C@H](CC(C)C)NC1=O)C(C)C | 104% | 104% | 104% | 111% | 107% | 108% | 110% | 109% | 119% | 109% |
| COc1ccc(-c2nnc(SCC(=O)Nc3ccc(C(=O)/C=C/c4ccccc4)cc3)n2-c2ccccc2)cc1OC | 57.5% | 23.4% | 51.3% | 104% | 62.5% | 101% | 87.4% | 88.8% | 83.1% | 88.3% |
